# System: VDR:RXRa (NR concentration 270 nM, RXRa partner concentration 90 nM)
# Assay: PBM binding z-score (relative to random genomic background probes); higher = stronger binding; sequences stand for … in GC…GCGATTGACAGCGTAGAATGAAGG
# Method: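 Protein-binding microarray (Agilent 4x180K custom design, double-stranded 60-nt probes: 5' GC cap, 34-nt variable region, 24-nt constant primer region; full probe sequence given). Purified or IVT nuclear receptor:RXRα heterodimers (3:1 NR:RXRα, mostly 270:90 nM) or homodimers were incubated for 1 h in PBS with 2% milk and no ligand, then detected with Alexa488 antibodies. Fluorescence from o1-orientation probes (~5 replicates averaged) was converted to z-scores against 500 random hg19 background probes. Variable regions are seed direct-repeat (DR0–DR5) sites, all their single-nucleotide variants and half-site ablations.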
row,Sequence,PBM binding z-score
1,CCTAGGTGGTCAAGGTCACACACGCTATAGGTAC,4.76
2,AGAATGAGGTTCAGATCAGGGAAACAGAATACAT,0.949
3,ACTATTAGTTGAGACGAGGGCAATCGATAGGTTG,0.793
4,CCTCGGAGGACAGAAGGTCATAGCTGTCCGCTTT,2.69
5,CAAACTAGGTCAAGGTCAGAGTCGGTTTGTGCCA,3.93
6,ATCGAAAGGTCGACGAGGTGAGTAGACACCGTTT,5.23
7,CCGACTGTGGCAGAAAGGTTACCATACCATCCGG,0.378
8,AATACAGGGTCATCGTAGGCCAAAGTACGCACAG,5.62
9,ATATGTAGGTTATCGAGTCATTCAGTTTGCGCAT,1.72
10,TCTATTAGTTGAAGGGCAACCGGCGAGTCCGTTT,0.946
11,TCTTGTAGATCAATATAGGTTAAGAAAGTGCGCT,1.24
12,CTCGAACGGTCGTGCTCAGGTGAGTATACCAAAC,-0.344
13,CCTTACGGGTGAAGGTTATAGCACGGGTGGTACG,0.0707
14,TAGCCTAGGTCATTCAGGGGCCCGTATAGAAAGC,2.51
15,TGTCAAAGTTCAAAGGTAACCTAAGTATCCACAC,5.12
16,ATCGAAAGGTCGTGAGGTGATTATACAGAAAGGC,3.61
17,CATACAGGGTCAGCTAAGCCAGAGTAGGGACGGC,2.69
18,TATACAGGGTCGAAGGCCAGAGTACGAATGTCGA,1.56
19,TGAAGGAGGTTATAAGATCAGGGAACGTTGCAAA,0.323
20,AGTCAAAGTTCACTAGGTAACGTCAGATTCAGCT,3.95

row,Sequence,PBM binding z-score
1,TCAGACAGGTGAAGGTAAGTCAGGTACGCAGTCG,0.301
2,ACAGACAGGTGATGAAGGTAACCCAGGCTATCAT,-0.00497
3,AGTCAAAGTTCACTAGGTATCGTAAGATTCAGCT,3.89
4,CCTCGGAGGACAGAATGTCAGAGCTGTCCGCTTT,-0.778
5,ACTTACGGGTCAACGAGGTTCTAGCACGCGTATA,6.52
6,ACTATTAATTGACTTAGGGCAACCGATACGACGC,0.425
7,TAGCCTAGGTCATGGGCTAGTATACCACGCGAAC,1.72
8,GGAACGAGGGCAAAGTTGATAGCGTCTGTCGACG,1.39
9,AGAATGAGGTTATACGTAGCTCAGGGAAGAAAGT,1.2
10,CGTCCAAGGTCAGGAGGTCAGTGAAAGCGACGTG,4.66
11,CCAACTGGGGCAGAAAGGTTACCATACCATCCGG,0.976
12,TTACCAAGGTGAGCTGAGGTAGTTGATCCAACTC,-0.45
13,ACTAGCGGGCCAAGTTTGGGTCACTCAAACAAAG,0.318
14,ATCGAAAGGTCGTCAGGTGAGTATACAGAAAGGC,3.72
15,TTACCAAGGTGAAGGCCGTTGATCCCTCTGTAGA,-0.121
16,CGTCAACGTTCAAGGTAACGTAACAGAAAGCAGC,-0.14
17,CCTCGGAGGACAGAAGGTCAGCGCTGTCCGCTTT,1.22
18,ATATGTAGGTTAAGGGCCATTCAGGTTGGTTCGC,1.01
19,CCTAGTTGGCCAGGAGGTCACACACCGGATATGA,3.63
20,CGTCCAAGGTCAAGGTCAGTGACAGAGACTCGAA,4.83

# Source: the supplement of paper PMC6555819
